Most compounds without a hit are left out; they make up all but 2.9% or so of the library.
IP6K1 inhibitor: blocks human inositol hexakisphosphate kinase 1. Q92551. 140,000 tested, 0.81% active. IP6K1 kinase, ADP-Glo luminescence, 2 h; hits give low values. AID 1645851. activity change, % (series mostly up to about 58 µM); in the data active = activity change below about -25%; note: % is set by controls: 0 for no effect and ±100 for the full control effect
Target sequence (Q92551 whole entry, looked up): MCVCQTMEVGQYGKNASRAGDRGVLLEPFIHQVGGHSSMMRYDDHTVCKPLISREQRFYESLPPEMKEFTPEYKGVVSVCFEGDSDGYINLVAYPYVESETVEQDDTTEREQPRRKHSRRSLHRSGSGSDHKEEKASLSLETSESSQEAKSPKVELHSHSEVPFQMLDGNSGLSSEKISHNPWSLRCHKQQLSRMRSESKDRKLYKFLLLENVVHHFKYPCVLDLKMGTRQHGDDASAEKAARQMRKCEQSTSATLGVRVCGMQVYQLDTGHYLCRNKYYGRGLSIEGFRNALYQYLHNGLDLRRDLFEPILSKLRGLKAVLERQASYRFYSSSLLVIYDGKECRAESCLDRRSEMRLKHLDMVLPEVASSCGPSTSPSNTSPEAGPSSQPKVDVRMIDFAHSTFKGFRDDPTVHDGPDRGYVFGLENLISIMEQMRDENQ
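ADP-Glo luminescence measures ADP made by human IP6K1 during a 2 h RT reaction with ATP/IP6 (mix at 1.3 mM/130 uM); top library doses 57.5 and 19.1 uM final.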
KDM5B inhibitor: KDM5B demethylase inhibition; 220,000 tested, 2.6% active; KDM5B demethylase, FDH-coupled NADH fluorescence (FDH is formaldehyde dehydrogenase); Q9UGL1; AID 1347165; Potency, µM (titrated, usually from 57.7 µM), usual class: inhibitors; note: potency is the fitted concentration of half-maximal effect; 0% is about no effect; nearly all actives have a fitted effect of over 70% in size
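qHTS format, multiple compound concentrations. Buffer 50 mM HEPES pH 7.5/0.01% Tween-20; 200 nM KDM5BΔAP final; 10 min compound preincubation; substrate-mix levels 12.5 µM peptide, 25 µM α-KG, 0.25 mM NAD⁺; 30 min RT; ΔRFU.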
SNCA viab count: counter-screen for SNCA expression inhibitors: cell viability; HEK-293-SNCA-luc viability, GF-AFC fluorescence, 24 h; Potency, µM (doses to about 57.1 µM), without a hit: top-dose activity change, negative = cytotoxicity, usual class: cytotoxic; AID 1671193; 150,000 tested, 0.12% active;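 note: potency is the fitted concentration of half-maximal effect; 0% = DMSO-treated cells and -100% = medium-only wells without cells; nearly all actives have a fitted effect of over 30% in size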
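Cytotoxicity counterscreen: after 24 h compound treatment of genome-edited SNCA-luciferase HEK-293 cells, live-cell protease substrate GF-AFC read by fluorescence after 30 min; activity scaled between DMSO (0%) and medium-only (-100%), curves Hill-fitted.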
SNCA expr inhib: inhibitors of alpha-synuclein (SNCA) gene expression. HEK-293 SNCA-luciferase knock-in, luminescence, 24 h. Potency, µM (doses to about 57.2 µM), for the others: at the highest dose activity change, negative = inhibition, actives largely listed as inhibitors. 140,000 tested, 0.17% active. AID 1671194;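 note: potency is the fitted concentration of half-maximal effect; plate controls were DMSO cells for no effect and cell-free wells for full effect; nearly all actives have a fitted effect of over 45% in size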
An asterisk follows results filed as active; i = inactive; ? = inconclusive; · = no result shown; ! = repeats disagree; [ ] = remark or other dose. Unless noted, calls come from the whole dose curve; as a rule, active = well fitted curve in the direction sought with a large enough effect; inconclusive = small, poorly fitted or top-dose-only effect, or another doubt; inactive = no such curve, though single readings can be large; an effect the other way counts as inactive or inconclusive.

SMILES	IP6K1 inhibitor	KDM5B inhibitor	SNCA viab count	SNCA expr inhib
CCc1cccc2c(C(=O)O)cc(-c3ccccn3)nc12	·	i	·	·
C1CCC(c2nc(CCOCC3CCOCC3)no2)NC1 (centres undefined)	12	32µM*	-1%	-5%
N#Cc1cccnc1-c1ccc(C(=O)N2CCC(NC(=O)c3ccccc3F)CC2)cc1	-4	·	7%[12.5 µM]	-6%
CC(C)(CC(=O)O)CC(=O)N[C@H]1C[C@H]2C(=O)Nc3ccc(/C=C/c4ccccc4)cc3C(=O)N2C1	-14	28µM*	6%	0%
Nc1nc2c(c(=O)[nH]1)CCN(C(=O)CC(c1ccccc1)c1ccco1)C2 (centres undefined)	16	18µM*	9%	11%
COC(=O)N1CCC2(C1)N=C(c1ccccn1)C(=O)N2 (centres undefined)	-2	35µM*	1%[87.6 µM]	-8%[87.6 µM]
COc1ccc(/C=C/c2ccc3c(c2)C(=O)N2CC[C@H](NC(=O)COCC(=O)O)[C@H]2C(=O)N3)cc1	-5	22µM*	-2%	-20%
CNC(=O)CCn1ncc2cc(OCc3ccccc3-c3cccc(OC)c3)ccc21	-8	?	-18%[87.6 µM]	-35%[87.6 µM]
COc1ccc(-c2c(C(=O)NCC3CC3)nc3sccn23)cc1	16	·	-12%[87.6 µM]	11%[87.6 µM]
O=C(NCc1ccc(F)cc1)c1nc(-c2cccnc2)c2cnccn12	0	i	3%[87.6 µM]	-9%[87.6 µM]
CC(NC(=O)c1ccc(-c2nnc3ccc(NC(=O)C4CCC4)cn23)cc1)c1cccs1 (centres undefined)	-6	28µM*	-14%	-8%
O=C1Nc2ccc(-c3ccc(Cl)cc3)cc2C(=O)N2CCN(C(=O)C3CCCCC3)C[C@H]12	-8	25µM*	-19%	?
Cn1nc(-c2nncn2CC2CC2)c2c1CCN(C(=O)C1CC1)C2	-3	i	3%	1%
COc1ccc(Cl)cc1-c1ccc2c(c1)C(=O)N1CCN(C(=O)C3CCCC3)C[C@H]1C(=O)N2	4	20µM*	5%	14%
Cc1cccc(C)c1NC1=NS(=O)(=O)c2ccccc21	·	i	·	·
COc1ccc(Cl)cc1-c1ccc2c(c1)C(=O)N1CCN(C(=O)C3CCCCC3)C[C@@H]1C(=O)N2	-6	10µM*	-2%	-23%
COCC(=O)Nc1ccc(-c2noc([C@@H]3CCCN3Cc3ccc(NC(C)=O)cc3)n2)cn1	15	i	-3%	2%
Cc1cc(NC(=O)c2cc(-c3ccc[nH]3)n[nH]2)ccc1F	22	i	-1%	69%
CCn1ccc(C(=O)N2C[C@@H](COC)[C@H](c3nc(C)no3)C2)n1	-6	i	?	?
COCCNC(=O)[C@@H]1C[C@@H](O)CN1C1CCN(C(=O)CC(C)C)CC1	4	i	-2%	3%
CN(C)C[C@@H]1CN(S(C)(=O)=O)C[C@H]1NC(=O)c1ccc(Cl)s1	7	i	5%	5%
COc1cccc(Nc2ncc(-c3cccc(N(C)C)c3)c3c2OCC3)c1	5	22µM*	-2%[87.6 µM]	21%[87.6 µM]
O=C(N[C@H]1CCN2C(=O)N(c3cccc4nsnc34)C(=O)[C@@H]2C1)c1ccc(F)c(Cl)c1	-4	32µM*	-1%	?
O=C(OCCOc1ccc(F)cc1)c1ccc2nccnc2c1	·	i	·	·
CN(Cc1ccc(CN2CCCC(O)(CO)C2)o1)S(C)(=O)=O (centres undefined)	4	i	-2%	4%
SMILES	IP6K1 inhibitor	KDM5B inhibitor	SNCA viab count	SNCA expr inhib
c1coc(-c2ccnc3nc(C4CCC4)nn23)c1	11	28µM*	9%	29%
Cc1ccccc1N1Cc2c(NC3CCCC3)ncnc2N(C)CC1=O	3	?	-4%	6%
COc1ccc(Cl)cc1-c1ncc2c(n1)OCCN(c1ccccc1)C2=O	11	28µM*	-7%[87.6 µM]	-6%[87.6 µM]
COC(=O)C1=C(C)N=C2SC=C(CC(=O)N3CCCC3)N2C1c1ccccc1OC (centres undefined)	10	?	-5%	33%
Cc1ccc(C(=O)NCc2nnc3ccc(-c4ccc(C)c(C)c4)nn23)s1	18	28µM*	-1%	12%
CCCc1noc(-c2ccn3c(CNC(=O)c4ccc(C)c(F)c4)nnc3c2)n1	4	28µM*	1%	2%
Cc1ccc(-c2nnc3ccc(N4CCCCC4)nn23)nc1	-4	32µM*	0%[87.6 µM]	2%[87.6 µM]
CN(C)c1ccc2nnc(-c3cc(C(=O)NCCc4ccccn4)ccn3)n2n1	-10	35µM*	10%[87.6 µM]	?
CC1(CCCCN2CCOCC2)COc2ccc(C(=O)Nc3cccnc3)cc2N1 (centres undefined)	10	?	-4%[87.6 µM]	62%[87.6 µM]
Cn1c2c(c3cc(F)ccc31)CN(C(=O)Nc1ccc(Cl)cc1)CC2	5	?	3%	98%
CCCNC(=O)NCC1c2cc(OC)c(OC)cc2CCN1C(=O)NC(C)C (centres undefined)	16	22µM*	3%	-6%
COCCCn1c(=O)c(C(=O)N2CCOCC2)nc2cccnc21	9	·	6%	-10%
Cc1ccc(-c2cc3c(=O)n(CCNC(=O)c4nn(C)c5ccccc45)ccn3n2)cc1C	-12	22µM*	-11%	31%
CCCc1noc(-c2nc(-c3ccccc3F)no2)n1	-4	i	5%	122%
Cc1cccc(CNC(=O)c2c(C)noc2-c2cccs2)c1	6	28µM*	-1%	-2%
O=C(O)c1cc2ccccc2s1	·	i	·	·
CCN(Cc1cnn(C)c1)C(=O)c1coc(COc2cccc(C(F)(F)F)c2)n1	6	i	0%	5%
O=C(CC[C@H]1NC(=O)c2ccccc2NC1=O)Nc1n[nH]c(CCC2CCCC2)n1	19	i	2%	7%
CCc1nc2c(NC(=O)c3ccc(F)c(Cl)c3)cccn2n1	14	25µM*	-1%	18%
c1ccc(CCc2noc(-c3ccc(NCCN4CCCC4)nc3)n2)cc1	16	?	9%	85%
CCOc1ccccc1C(=O)NCc1nnc2c(-c3nc(C(C)C)no3)cccn12	5	?	10%	6%
O=C(Cc1ccc(-c2ccccc2)cc1)NCCS(=O)(=O)N1CCN(c2ccccc2)CC1	-23	?	10%	-15%
N#Cc1cccc(-c2cn3c(n2)N(C(=O)COc2ccccc2)CCC3)c1	-3	28µM*	4%	1%
Cc1cc(N2CCCN(c3nccc(-c4c(C)nn(C)c4C)n3)CC2)ccn1	0	28µM*	10%	-29%
COCCOc1cc(-c2noc([C@@H]3CCCN3Cc3ccncc3)n2)ccn1	14	35µM*	4%[87.6 µM]	-18%[87.6 µM]
O=C(Cn1nc(C(=O)O)c2ccccc2c1=O)c1ccc(F)cc1	·	i	·	·
CCn1cnnc1CC1CCN(C(=O)c2cnn3c(C)c(Cc4ccccc4Cl)c(C)nc23)CC1	13	28µM*	0%	5%
Cc1cccc(Cn2cc3c(=O)n(CC(=O)Nc4ccc(C)c(F)c4)nc-3c3cc(F)ccc32)c1	6	i	-14%	22µM*
O=C(NC[C@H]1O[C@@H](CC(=O)N2CCc3ccccc32)[C@H](O)[C@@H]1O)c1ccco1	4	?	-4%[87.6 µM]	-20%[87.6 µM]
